Compounds without any hit were thinned out: in the full panel of roughly 83,000, 20% have a hit.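 The test compound was applied at a single concentration to cells in 96-well plates for 48 hours, and percent growth was recorded.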 Unmarked numbers belong to inactive results. Active and inactive are the calls of the source. How the source made its calls: active means growth percent below 10; inactive means the rest.
What was measured:
Assay in all cases: NCI-60 one-dose screen, 48 h (100 = growth as untreated, 0 = no growth, -100 = all killed)
Conditions in all cases: 10 µM unless noted
[1] = tested on: NCI-H23 lung
[2] = tested on: NCI-H226 lung
[3] = tested on: NCI-H322M lung
[4] = tested on: HOP-62 NSCLC
[5] = tested on: NCI-H460 lung
[6] = tested on: NCI-H522 lung
[7] = tested on: 786-0 renal
[8] = tested on: COLO 205 colon
[9] = tested on: DU-145 prostate
[10] = tested on: K-562 leukemia
[11] = tested on: MALME-3M melanoma
[12] = tested on: MDA-MB-231 breast
[13] = tested on: RXF 393 renal
[14] = tested on: SF-268 CNS
[15] = tested on: SF-295 CNS
[16] = tested on: SF-539 CNS
[17] = tested on: UACC-257 melanoma
[18] = tested on: M14 melanoma
[19] = tested on: A549/ATCC NSCLC

Compound	growth [1]	growth [2]	growth [3] [%]	growth [4]	growth [5]	growth [6]	growth [7]	growth [8]	growth [9]	growth [10]	growth [11]	growth [12]	growth [13]	growth [14]	growth [15]	growth [16]	growth [17]	growth [18]	growth [19] [%]
CCN(CC)Cc1cc(Nc2ccnc3ccc(OC)cc23)ccc1O	56%	56.4%	38.5	71.2%	20.1%	-1.72% (active)	18.2%	78.2%	40.5%	12.7%	75%	58.8%	48.9%	53%	79%	64.7%	-17.7% (active)	29.5%	–
CCOC(=O)Nc1ccc2nc(N3CCCCCC3)sc2c1	47.9%	54.3%	46.2	33.2%	17.1%	-12.7% (active)	40.2%	-7.85% (active)	22.4%	–	38.9%	–	14.4%	49%	23.5%	-1.3% (active)	64.3%	19.5%	32
O=C(NO)c1ccc(CNc2cccc3nc(C4CC4)n(-c4ccccc4)c(=O)c23)cc1	-48.4% (active)	44.4%	37.7	21.5%	22.6%	19.2%	24.8%	8.11% (active)	3.14% (active)	11.2%	36.7%	26.4%	-18.7% (active)	7.14% (active)	12.9%	9.38% (active)	37.6%	18.4%	–
CCCCCCCCCCCCCCCCCC(=O)OCCCCCCCCCCCCC	108%	97.2%	130	125%	117%	111%	119%	121%	117%	119%	130%	135%	109%	106%	117%	101%	108%	114%	–
COc1ccc(CC2c3cc(OC)c(OC)cc3CC[N+]2(C)CCC(=O)OCCCCCOC(=O)CC[N+]2(C)CCc3cc(OC)c(OC)cc3C2Cc2ccc(OC)c(OC)c2)cc1OC (stereo not given)	93.4%	76.3%	90.9	100%	100%	86.1%	103%	112%	99.8%	111%	99.6%	92.2%	91.5%	87.6%	93.5%	100%	100%	88.5%	–
CC(C)(C)[Si](C)(C)OC1[C@@H](O[Si](C)(C)C(C)(C)C)[C@@H](CNC(=O)NC(=O)NC(=O)CCl)O[C@H]1n1cnc2c(NC(=O)Nc3ccccc3)ncnc21 (stereo not given in full)	-35.6% (active)	88.2%	103	36.7%	43.5%	–	26.6%	57.1%	87.5%	47.1%	-78.7% (active)	-28.3% (active)	21.9%	47.1%	-20.6% (active)	82.7%	97.8%	64.7%	55.8
CCCCCCCCCCCCC1CCC(=O)O1 (stereo not given)	101%	100%	74.6	91.8%	107%	86.9%	85.9%	97.9%	104%	97.1%	98.2%	103%	123%	97.1%	105%	89.8%	107%	91.6%	–
CCCCCCCC/C=C/CCCCCCCC1=NC(C)(C)CN1C(C)C	-2.44% (active)	61.4%	76.8	-79.6% (active)	-45.9% (active)	-57.6% (active)	–	-67.3% (active)	21.9%	-54.5% (active)	-19.5% (active)	-9.32% (active)	-68.1% (active)	4.16% (active)	6.07% (active)	8.28% (active)	11.1%	-75.3% (active)	15.7
CCC1N=C(N)N=C(N)N1c1ccc(Cl)cc1 (stereo not given)	89.4%	96.5%	90.4	102%	39.1%	90.9%	58.6%	121%	105%	57.1%	61.6%	99.5%	89.3%	77.2%	88.9%	109%	88.1%	79.7%	–
O=[N+]([O-])c1ccc(N/N=C\c2ccc(O)cc2O)nc1	44.9%	85%	39.7	33.7%	19.6%	10.9%	18.4%	65.9%	50.7%	22.4%	57.8%	52.9%	36.3%	37.3%	28.5%	37.5%	41.3%	8.7% (active)	–
C=C1C(=O)O[C@H]2[C@H]1CC/C(COC(=O)NCc1[nH]nc3ccccc13)=C\CC[C@@]1(C)O[C@@H]21	69.4%	65.4%	87.6	48.6%	28.6%	-68.6% (active)	-25.4% (active)	-76.7% (active)	12.2%	2.29% (active)	-43% (active)	49.1%	-18.3% (active)	55.2%	72.6%	4.74% (active)	38%	13.8%	–
Cn1c(=O)c2c(nc(N/N=C/c3ccccc3Cl)n2C)n(C)c1=O	94.4%	107%	116	112%	120%	83.1%	97.8%	113%	140%	100%	109%	100%	112%	124%	101%	87.2%	94.8%	103%	–
CCOC(=O)c1ccc2c(c1)[n+](=O)c(C(=O)c1ccc3ccccc3c1)c(C(F)(F)F)n2[O-]	-88.4% (active)	-93.7% (active)	67.2	-93.8% (active)	-100% (active)	-80.1% (active)	-100% (active)	-100% (active)	-100% (active)	–	-69.1% (active)	-99.4% (active)	-71.2% (active)	-88.8% (active)	-84.8% (active)	-100% (active)	-71.7% (active)	-100% (active)	–
CS(=O)(=O)c1ccc(Cl)c([N+](=O)[O-])c1	103%	107%	149	105%	86.9%	95.8%	98.3%	111%	33.9%	1.69% (active)	132%	109%	113%	81.5%	102%	102%	116%	108%	–
CCNC(=O)c1ccc2c(c1)nc(-c1ccc(Cl)cc1)n2-c1cc(C(C)(C)C)[nH]n1	60%	46.9%	70.9	47.3%	36.7%	32.3%	27.7%	51.8%	71.4%	–	34.9%	64.3%	36.2%	51.6%	16.4%	32.6%	79.1%	18.1%	–
CN1C2CCC1/C(=C\c1ccc(F)cc1)C(=O)/C2=C/c1ccc(F)cc1	47.9%	55.6%	50.3	76.7%	14.1%	34.4%	43.8%	14.8%	9.38% (active)	16.2%	61.7%	53.7%	66.2%	63%	72%	73.6%	25.8%	41.2%	–
COC(=O)C(Br)(C(=O)OC)C(Br)C(Br)C(Br)c1ccccc1 (stereo not given)	94.1%	91.8%	102	120%	100%	–	86%	30.1%	89.3%	19.9%	47.5%	89%	-20.8% (active)	101%	114%	26.6%	56.4%	44.2%	97.9
COc1ccc(-c2cnnn2-c2nonc2-n2cccc2)cc1	3.55% (active)	23.6%	49.6	27.2%	7.52% (active)	–	36.6%	-43.1% (active)	9.22% (active)	–	47.8%	33.5%	-18.3% (active)	35.1%	-17.2% (active)	-13.9% (active)	65.6%	-2.06% (active)	26
